# Data published in PubChem BioAssay (NCI).
# The panel holds about 83,000 compounds, 20% with a hit somewhere; the sample as a whole holds those more often.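 Percent growth is the endpoint: 0 to 100 indicates growth inhibition (40 means 60% inhibition), 0 means no net growth, and negative values indicate cell death.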 Activity calls are given as the source filed them. Rule for the calls: active = growth percent below 10; inactive = the rest.
# System: MDA-MB-468 breast
# Experiment: NCI-60 one-dose screen, 48 h (100 = growth as untreated, 0 = no growth, -100 = all killed)
# Conditions: 10 µM unless noted
row,SMILES,growth
1,C[C@@H](NC(=O)[C@@H](CC(=O)N1CCC(N2CCCCC2)CC1)N1C(=O)[C@@H](N2C(=O)OC[C@@H]2c2ccccc2)[C@H]1/C=C/c1cccc(Cl)c1)c1ccccc1,1.45% (active)
2,CC1(C)OCC2OC3(C(=O)O)OC(C)(C)OC3C2O1 (stereo not given),98.5% (inactive)
3,Cc1sc2c(c1C)c(=O)nc1c(-c3nc(-c4ccc(F)cc4)no3)n[nH]n12,110% (inactive)
4,COc1ccc(-n2c(=O)sc3c(Cl)nc(C)nc32)c(OC)c1,57.8% (inactive)
5,CN1CCN(Cc2ccc(NC(=O)c3cncc(C#Cc4cnn5ccccc45)c3)cc2C(F)(F)F)CC1,-36.1% (active)
6,O=CN/N=C/c1ccc(Cl)c([N+](=O)[O-])c1,-11.6% (active)
7,O=C(Nc1ccc(-c2ccnc(Nc3ccc(N4CCOCC4)cc3)n2)cc1)[C@@H]1CCCN1,36.2% (inactive)
8,COc1ccc(C(c2cc(OC)c(OC)c(OC)c2)N2CCN(Cc3ccccc3)CC2)cc1 (stereo not given),53% (inactive)
9,C=CCN1C(=O)c2cccc3c(N4CCOCC4)ccc(c23)C1=O,-40% (active)
10,C=C(C)[C@@H]1CC[C@]2(C(=O)NS(=O)(=O)c3ccccc3)CC[C@]3(C)[C@H](CC[C@@H]4[C@@]5(C)CC[C@H](OC(=O)NS(=O)(=O)c6ccccc6)C(C)(C)[C@@H]5CC[C@]43C)[C@@H]12,25.8% (inactive)
11,C=C(C)[C@@H]1CCC[C@]2(COS(=O)(=O)c3ccc(C)cc3)CC[C@]3(C)[C@@H](CC[C@@H]4[C@@]5(C)CCCNC(C)(C)[C@@H]5CC[C@]43C)[C@@H]12,-78.2% (active)
12,S=c1ccnc[nH]1,122% (inactive)
13,COc1nccc2cc3c(=O)n4c(cc5ccccc54)c(=O)n3c12,89.4% (inactive)
14,CCOC(=O)c1c(-c2ccc(Cl)cc2)c(C#N)c(=O)n(-c2ccccc2CC)c1N,98.9% (inactive)
15,CN(C)c1nc(-c2ccco2)n2nc(-c3ccc(Cl)cc3)cc2n1,78.3% (inactive)
16,CC(C)OP(=O)(OC(C)C)c1ncc(-c2ccc(C(F)(F)F)cc2)c(NC2CCCCCC2)n1,12.8% [33.3 µM] (inactive)
17,CC[C@@H]1C(=O)N(C)c2cnc(Nc3ccc(C(=O)NC4CCN(C)CC4)cc3OC)nc2N1C1CCCC1,-33.3% (active)
18,CC(C)(C)c1ccc(O)c(Br)c1,70.2% (inactive)
19,CC(=O)O[C@H]1CC[C@@]2(C)[C@@H](CC[C@@H]3[C@@H]2CC[C@@]2(C)[C@H]3CC[C@]2(O)C(C)=O)C1,94.1% (inactive)
20,C#CCOc1cccc(Nc2ncnc3c(NC(=O)CCl)cccc23)c1,-66.7% (active)
21,CC1(C)CC[C@]23CC[C@]4(C)[C@H](CC[C@@H]5[C@@]6(C)CC[C@H](N)C(C)(C)[C@@H]6CC[C@]54C)[C@H]2[C@H]1OC3,0.703% (active)
22,CC(C)=C1C=C2CC[C@@H]3[C@](C)(CCC[C@@]3(C)C(=O)O)[C@H]2CC1,0.17% (active)
23,Cc1c(O)nc(N)[nH]c1=O,105% (inactive)
24,O=C(O)Cc1ccc2c(c1)Cc1cccnc1O2,97.1% (inactive)
25,COc1ccc(CC(C)=C(c2ccc(OCCN3CCCC3)cc2)c2ccc(OCCN3CCCC3)cc2)cc1,-85.2% (active)
